# BRCT PPI green = BRCA1 BRCT-phosphoprotein interaction inhibition. Potency, µM (series often up to 76.9 µM), for the others: at the highest dose activity change, negative = inhibition, most hits filed as inhibitors. BRCA1 BRCT-phosphopeptide binding, green fluorescence polarization. 0.05% of 75,000 active;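 also: potency is read from the fitted curve at half-maximal effect; plate controls were peptide without protein for full effect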
#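 Fluorescence polarization: His-tagged BRCT (~35 kDa BRCA1 C-terminus, 250 nM) bound to 100 nM fluorescein-labeled phosphorylated 10-aa BACH1 peptide, pH 7.3 phosphate buffer with DTT and Tween 20. Compounds incubated 12 min at room temperature; inhibition read as lowered polarization.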
# BRCT PPI red = inhibitors of human BRCA1 BRCT-phosphoprotein interaction (red fluorophore) | P38398 | BRCT-phosphopeptide binding, red fluorescence polarization | Potency, µM (doses to about 76.9 µM), for inactives: at the highest dose activity change, negative = inhibition, usual class: inhibitors | 0.03% of 75,000 active; also: % is scaled to controls: 0 for no effect and ±100 for the full control effect
#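 Fluorescence polarization: 100 nM His-tagged BRCA1 BRCT with 100 nM TAMRA-labelled phospho-BACH1 decapeptide, phosphate buffer pH 7.3 with 150 mM NaCl, DTT, 0.01% Tween 20; 12 min RT. Binding inhibition seen as FP decrease.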
# HEK293 cAMP cs = parental HEK293 cAMP activation (counter-screen). parental HEK293 CNG cAMP sensor, membrane potential fluorescence. 2.5% of 73,000 active. Potency, µM (titrated, usually from 57.1 µM), without a hit: at the highest dose activation, most hits filed as activators; also: potency is read from the fitted curve at half-maximal effect; % of control where 0% means no effect; nearly all actives have a fitted effect of over 55% in size
#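 Parental HEK 293 cells stably expressing a modified CNG channel (no TSHR) report cAMP rise as membrane depolarization. Membrane potential dye with 100 uM RO 20-1724 was loaded for 60 min at room temperature, then compound added for 30 min; fluorescence read at 590 nm.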
# Pol III holo inh = DNA polymerase III holoenzyme inhibition; 0.25% of 71,000 active; Potency, µM (doses to about 57.1 µM), without a hit: at the highest dose activity change, negative = inhibition; AID 603; reconstituted DNA polymerase III holoenzyme replication, biochemical; also: potency is read from the fitted curve at half-maximal effect; % is scaled to controls: 0 for no effect and ±100 for the full control effect
#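 Reconstituted *E. coli* holoenzyme (0.35 nM Pol III, 1 nM beta, 154 nM SSB, 2 nM primase) was preincubated with compound for 15 min at RT. Synthesis on 1.4 nM ssM13Gori ran 35 min, then was stopped with PicoGreen/EDTA and read as dsDNA fluorescence.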
# TSHR ag = agonists of human thyroid stimulating hormone receptor; P16473; HEK293-CNG-TSHR cells (CNG channel as cAMP sensor), membrane potential dye, cAMP; Potency, µM (titrated, usually from 57.1 µM), inactives show at the highest dose activation, hits mostly activators; 0.48% of 73,000 active; AID 926; active = well fitted activation curve with a large enough effect in the main read-out, with a control signal flat, not every such curve was filed as active; inconclusive = small, poorly fitted or top-dose-only effect, or a change in a side signal; inactive = no such curve, though single readings can be large or run the other way; % of control where 0% means no effect;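 also: the control signal comes from parental cells without the receptor; potency is read from the fitted curve at half-maximal effect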
# Target sequence (P16473 whole entry, looked up): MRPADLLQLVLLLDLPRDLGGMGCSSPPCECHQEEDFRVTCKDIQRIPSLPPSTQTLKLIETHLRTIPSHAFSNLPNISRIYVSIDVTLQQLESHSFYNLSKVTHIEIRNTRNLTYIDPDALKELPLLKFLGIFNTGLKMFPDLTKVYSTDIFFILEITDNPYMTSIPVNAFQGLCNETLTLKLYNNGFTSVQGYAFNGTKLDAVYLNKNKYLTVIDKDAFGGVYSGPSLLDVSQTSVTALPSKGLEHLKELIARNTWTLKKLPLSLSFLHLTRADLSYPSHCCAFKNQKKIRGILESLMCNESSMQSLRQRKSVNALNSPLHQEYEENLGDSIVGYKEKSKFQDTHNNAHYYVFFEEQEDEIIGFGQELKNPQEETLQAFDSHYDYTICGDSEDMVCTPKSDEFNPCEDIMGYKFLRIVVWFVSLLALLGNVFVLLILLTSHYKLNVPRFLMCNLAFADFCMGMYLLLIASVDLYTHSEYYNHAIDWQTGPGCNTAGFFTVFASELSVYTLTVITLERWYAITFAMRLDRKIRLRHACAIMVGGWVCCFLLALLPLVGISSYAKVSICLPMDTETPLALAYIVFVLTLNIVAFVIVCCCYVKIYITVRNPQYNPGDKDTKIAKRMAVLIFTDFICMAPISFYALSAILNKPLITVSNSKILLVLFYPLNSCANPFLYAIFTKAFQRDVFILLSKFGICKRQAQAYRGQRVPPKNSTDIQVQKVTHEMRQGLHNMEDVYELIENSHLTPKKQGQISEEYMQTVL
#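 HEK 293 cells stably expressing TSHR and a modified CNG channel, with CNG-only parental cells as counterscreen, were preloaded 60 min at room temperature with membrane potential dye containing 100 uM RO 20-1724. Compound exposure was 30 min, and depolarization was read as fluorescence at 590 nm.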
# YjeE inh = YjeE (TsaE) inhibition, E. coli; AID 605; Potency, µM; purified YjeE enzyme, qHTS inhibition assay; P0AF67; 0.05% of 71,000 active
#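 Purified YjeE (10 uM) with BODIPY Texas Red-labeled ADP probe (2 uM); compounds pin-transferred, 15 min at room temperature. Binding inhibition read as decreased fluorescence polarization; ADP titration as control.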
# The depositor's hits bear a star; i = inactive; ? = inconclusive; . = not tested or not shown; [ ] = another dose, or the depositor's remark. Sampled rows, rich in hits. Any-hit rate of the full collection: about 3.2%. Unless noted, calls follow the shape of the dose curve; as a rule, active = well fitted curve in the direction sought with a large enough effect; inconclusive = small, poorly fitted or top-dose-only effect, or another doubt; inactive = no such curve, though single readings can be large; an effect the other way counts as inactive or inconclusive.
SMILES,BRCT PPI green,BRCT PPI red,HEK293 cAMP cs,Pol III holo inh,TSHR ag,YjeE inh
C=C1C(CCl)(CCl)C2(Cl)C(Cl)C(Cl)C1(Cl)C2(Cl)Cl (configuration not stated),0%,-4%,18%,?,40µM*,i
Cc1ccc(S(=O)(=O)N2Cc3ccccc3CC2C(=O)Nc2cc(C)on2)cc1 (configuration not stated),-2%,-1%,22%,0%,25µM*,i
C/C(C[n+]1ccccc1)=N\N=C(N)N,-1%[15.4 µM],1%[15.4 µM],7%[11.4 µM],-6%[11.4 µM],-1%[11.4 µM],i
COC(=O)[C@@]1(Cc2ccccc2)[C@H]2c3cc(C(=O)N4CCCC4)n(Cc4cc(F)cc5c4OCOC5)c3C[C@H]2CN1C(=O)c1ccccc1,0%,-1%,2.5µM*,-1%,?,i
CCOC(=O)N1CCN(S(=O)(=O)c2ccc(C)cc2)C1c1ccccc1 (configuration not stated),0%,-1%,13µM*,2%,?,i
CC(=O)NCCSC(=O)c1ccc(F)cc1,-2%,0%,3.2µM*,-3%,?,i
CS(=O)(=O)N1CCC2(CCN(Cc3nccs3)CC2)CC1,2%,2%,3%,-6%,1%,i
C[C@@H](C(=O)NCCF)[C@H]1C[C@]1(C)[C@H](NC(=O)OCc1ccccc1)c1ccccc1,-2%,-4%,16µM*,-8%,?,i
CC(c1ccco1)N(C(=O)COc1ccc(Cl)cc1)c1ccccn1 (configuration not stated),-1%,0%,10%,-3%,13%,i
Cc1cc(C)n2nc(SCC(=O)c3cc(C)n(-c4cc(C)on4)c3C)nc2n1,1%,1%,?,-5%,?,i
CC(=O)OC[C@@H]1O[C@@H](O/N=C2/C[C@@H](O)[C@@H](O)[C@@H]3[C@@H]4C(=O)N([C@@H](C)c5ccccc5)C(=O)[C@H]4CC[C@@H]23)[C@H](OC(C)=O)[C@H](OC(C)=O)[C@@H]1OC(C)=O,0%[15.4 µM],1%[15.4 µM],-4%[11.4 µM],.,22%[11.4 µM],.
CC(=O)OCC1OC(C#CC(C)(C)C)C=CC1OC(C)=O (configuration not stated),-1%[15.4 µM],1%[15.4 µM],0%[11.4 µM],.,?,.
CC(C)C(OC(=O)c1cc2sccc2n1C)C(=O)NCC1CCCO1 (configuration not stated),0%,0%,2µM*,5%,?,i
COc1c2c(nc3ccccc13)O[C@@H]([C@@](C)(O)CO)C2,-3%,1%,-7%,-4%,.,i
Cc1sc2ncnc(N3CCCCC3C)c2c1C (configuration not stated),-1%,1%,25µM*,-1%,?,i
O=C(NC1CCCCC1)C(c1cccs1)N(CC1CCCO1)C(=O)c1csnn1 (configuration not stated),0%,1%,?,-6%,?,i
CCOc1ccc(-c2nnc(-c3snc(-c4ccc(F)cc4)c3N=CN(C)C)o2)cc1,-1%,0%,16µM*,-2%,?,i
COc1ccc2nc3cc(Cl)ccc3c(Nc3ccc(O)c(CN4CCN(C)CC4)c3)c2c1,-2%[15.4 µM],1%[15.4 µM],-31%[11.4 µM],5µM*,?,i
O=C(O)c1ccccc1NS(=O)(=O)c1ccccc1C(F)(F)F,10%,1%,-4%,-6%,5%,i
Cc1ccc2c(c1)N(CC(=O)NCCN1CCOCC1)C(=O)CO2,0%,0%,0%,-9%,4%,i
CCn1c(SCC(=O)N2c3ccccc3Sc3ccccc32)nc2c1c(=O)n(C)c(=O)n2C,-1%,0%,7%,-9%,20µM*,i
O=c1c2cnn(-c3ccccc3)c2nc(-c2ccco2)n1-c1ccccc1,2%,-1%,20µM*,-3%,?,i
Cc1nc(N2CCN(C(=O)c3ccco3)CC2)c2c3c(sc2n1)CCC3,-1%,-2%,29%,-2%,.,i
COC(=O)[C@@]1(Cc2ccc(OC)cc2)[C@H]2c3cc(C(=O)N(C)C)n(Cc4ccsc4Br)c3C[C@H]2CN1C(=O)c1ccccc1,0%,0%,6.3µM*,-11%,?,i
COc1cc(S(=O)(=O)N(Cc2ccco2)C2CCCC2)ccc1-n1cnnn1,0%,-1%,?,2%,?,i
SMILES,BRCT PPI green,BRCT PPI red,HEK293 cAMP cs,Pol III holo inh,TSHR ag,YjeE inh
CCCCC[C@H](O)c1cccc(OCc2ccc3ccccc3n2)c1,-4%,-2%,20µM*,-7%,?,i
CCC/C=C(\CCC)C(NS(=O)(=O)c1cccs1)c1ccc(C(=O)OC)cc1 (configuration not stated),-2%,1%,?,-10%,?,i
Clc1ccccc1CSc1nnc(-c2cccnc2)n1Cc1ccco1,-2%,-1%,10%,2%,.,i
c1ccc(-n2nnc3ccccc32)nc1,0%,1%,3%,2%,9%[11.4 µM],i
O=C(NC1CCCC1)C(c1cccs1)N(CC1CCCO1)C(=O)Cc1cccs1 (configuration not stated),0%,0%,0.32µM*,-3%,?,i
COc1ccc(N2CCN(c3oc(COc4ccccc4)nc3C#N)CC2)cc1,-2%,0%,0.79µM*,-6%,?,i
CS(=O)(=O)Nc1cccc(-c2cncnc2Nc2ccc(F)cc2)c1,0%,-1%,?,-4%,?,i
O=c1[nH]nc(Sc2ncnc3sccc23)n1CCc1ccccc1,1%,1%,?,-2%,?,i
COc1ccc(CNc2nc3nc(C)cc(C)n3n2)cc1OC,1%,1%,-3%,-3%,6%,i
COC(=O)c1cc2c(s1)-c1ccccc1OC2,-1%,1%,10%,-3%,.,i
Cc1ccc(S(=O)(=O)N2CCCCC2C(=O)NCc2ccco2)cc1 (configuration not stated),-2%,1%,3%,-2%,16µM*,i
CCC(c1nnnn1Cc1cccs1)N1CCN(C2CCCC2)CC1 (configuration not stated),2%,-1%,5µM*,2%,?,i
S=C=Nc1cccc(NC(=S)NCCCCNC(=S)Nc2cccc(N=C=S)c2)c1,-6%,0%,0%,.,0%,.
NC(=O)CS(=O)C[C@H](N)C(=O)O (some centres not stated),-3%[15.4 µM],0%[15.4 µM],-3%[11.4 µM],-2%[11.4 µM],-1%[11.4 µM],i
COC(=O)[C@@]1(Cc2ccc(OC)cc2)[C@H]2c3cc(C(=O)N(C)C)n(Cc4ccc(C)c(F)c4F)c3C[C@H]2CN1C(=O)c1ccccc1,-3%,-2%,2.5µM*,-4%,?,i
CC(=O)O[C@]1(C(C)=O)CC[C@H]2[C@@H]3C=C(Cl)C4=CC(=O)[C@@H]5C[C@@H]5[C@]4(C)[C@H]3CC[C@@]21C,1%,1%,?,10%,?,i
O=C1Nc2ccc(S(=O)(=O)N3CCCCCC3)c3cccc1c23,-3%,-2%,32µM*,-3%,?,i
CC(C)(C)n1nnnc1CN(Cc1ccco1)Cc1cc2cc3c(cc2[nH]c1=O)OCO3,2%,0%,-10%,-3%,-1%,i

# Compound activity (PubChem)
